This is a sample that favours compounds with a hit; in the whole collection about 1.9% have one here.
MsrA act – activates bovine MsrA enzyme; purified bovine MsrA, absorbance read-out; activation, % at 10.6 µM; hit rate 0.3% among 360,000; AID 602163; in the data active means activation above about 7.5%
MsrA inh – inhibits bovine methionine sulfoxide reductase A; purified bovine MsrA, absorbance read-out; inhibition, % at 15.5 µM; hit rate 0.75% among 360,000; AID 651718; in the data active means inhibition above about 4.5%
HTR5A ag – activates human HTR5A in OPRM1-OPRD1 agonist counter-screen | AID 504692 | activation, % at 9.3 µM | hit rate 0.61% among 340,000 | P47898 | HTR5A agonist assay, luminescence, cell-based; in the data active means activation mostly above about 9.5%, no sharp cut-off; inactive means mostly below about 7.6%
Target sequence (P47898 whole entry, looked up): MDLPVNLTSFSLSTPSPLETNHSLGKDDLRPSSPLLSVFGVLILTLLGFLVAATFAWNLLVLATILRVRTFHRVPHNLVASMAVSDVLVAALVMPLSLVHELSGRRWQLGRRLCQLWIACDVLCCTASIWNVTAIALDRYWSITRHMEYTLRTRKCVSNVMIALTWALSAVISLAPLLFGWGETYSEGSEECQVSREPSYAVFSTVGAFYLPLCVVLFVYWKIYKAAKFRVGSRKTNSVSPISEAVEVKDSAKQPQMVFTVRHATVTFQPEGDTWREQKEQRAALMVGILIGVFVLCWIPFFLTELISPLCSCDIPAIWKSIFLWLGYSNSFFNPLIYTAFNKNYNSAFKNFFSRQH
MOR-DOR ag-1 – agonists of human mu-delta opioid receptor heterodimerization. P35372+P41143. hit rate 0.3% among 340,000. activation, % at 9.3 µM. cells, OPRM1-OPRD1 heterodimerization, luminescence
HTR5A inv ag – inverse agonist of human HTR5A in OPRM1-OPRD1 counter-screen | hit rate 0.083% among 340,000 | inhibition, % at 9.3 µM | HTR5A cell line, luminescence, inverse agonism | P47898; in the data active means inhibition mostly above about 23%, no sharp cut-off; inactive means mostly below about 18%
OPRM1-OPRD1 inv – mu-delta opioid heterodimer inverse agonism; P35372+P41143; cell-based MOR-DOR heterodimer luminescence; inhibition, % at 9.3 µM; hit rate 0.21% among 340,000; AID 504357; in the data active means inhibition above about 22%, passing the limit was not always enough
MOR-DOR ag-2 – promotes OPRM1-OPRD1 heterodimerization in HTR5A counter-screen. AID 504913. shares compounds with HTR5A ag. activation, % at 9.3 µM. hit rate 13% among 800. U2OS counter-screen cells, complementation luminescence, 3 h
HTR5A ag conf – HTR5A (human) agonism, confirmation; shares compounds with HTR5A ag; HTR5A agonist cell assay, luminescence; activation, % at 9.3 µM; hit rate 17% among 800; in the data active means activation above about 17%
Of the large screens only hits and unclear results are named; the others gave an inactive call (follow-up assays come after a bar, where shown). Unless noted, no stated cut-off is given here; in the data, active means activation above about 18%; inactive means the rest.

COc1cc2c(cc1NC(=O)CN1CCN(S(=O)(=O)c3ccc(C)cc3)CC1)oc1ccccc12	HTR5A ag 15 | MOR-DOR ag-2 218 | HTR5A ag conf inactive
CC1=NNC(=O)/C1=C\c1cn(-c2ccccc2)nc1-c1ccc(Cl)cc1	HTR5A ag 23 | MOR-DOR ag-2 inactive | HTR5A ag conf inactive
CCC(C)(C)c1ccc(OCCCC[n+]2cccc(C)c2C)c(C(C)(C)CC)c1	HTR5A ag 21 | MOR-DOR ag-2 inactive | HTR5A ag conf inactive
N#C/C(=C(/O)COC(=O)c1ccc(O)cc1)c1nc2ccccc2[nH]1	none
COc1ccc(CNC(=O)c2ccc3nccnc3c2)cc1	HTR5A ag 19 | MOR-DOR ag-2 inactive | HTR5A ag conf inactive
CCCCCCCCN1C(=O)[C@@H](CC(=O)NCc2cccc(C(F)(F)F)c2)C[C@@]2(C(=O)OC)C1=C[C@H](C(C)(C)C)O[C@@H]2C	none (no result: MsrA act, HTR5A ag, MOR-DOR ag-1, HTR5A inv ag, OPRM1-OPRD1 inv)
Cc1cc(OCCn2nc(C(=O)O)c3ccccc3c2=O)ccc1C(C)C	HTR5A ag 20 | MOR-DOR ag-2 inactive | HTR5A ag conf inactive
COc1ccc(CCNS(=O)(=O)c2ccc(OC)c(OC)c2)cc1OC	HTR5A ag 17 | MOR-DOR ag-2 inactive | HTR5A ag conf inactive
COc1ccccc1OCC(=O)Nc1ccc(NC(=O)COc2ccccc2OC)cc1	HTR5A ag 24 | MOR-DOR ag-2 inactive | HTR5A ag conf inactive
CCn1c(N2CCN(C(=S)NC)CC2)nc2ccccc21	HTR5A ag 24 | MOR-DOR ag-2 inactive | HTR5A ag conf inactive
Cc1cccc(C)c1NC(=O)COc1ccccc1C(=O)Nc1ccc(Br)cn1	none
CC(C)(C)c1ccc2c(c1)OC(C(=O)N/N=C\c1ccc(-c3cccc(C(=O)O)c3)o1)CO2 (stereo not given)	none
Cc1cc(C)c(O)c(C(=O)CC2CC(=O)NC(=O)C2)c1	none (no result: MsrA act, HTR5A ag, MOR-DOR ag-1, HTR5A inv ag, OPRM1-OPRD1 inv)
CC(c1ccc(O)cc1)(c1ccc(O)cc1)c1ccc(CCBr)cc1	HTR5A ag 15 | MOR-DOR ag-2 inactive | HTR5A ag conf inactive
O=C1NCCCC1C(=O)N/N=C/c1cc([N+](=O)[O-])ccc1O (stereo not given)	none
FC(F)(F)c1nc2nc(Cl)c(Cl)nc2[nH]1	none (no result: HTR5A ag, MOR-DOR ag-1, HTR5A inv ag, OPRM1-OPRD1 inv)
COc1cc2c(NCCCCCCO[N+](=O)[O-])ncnc2c(OC)c1OC	none (no result: MsrA act, HTR5A ag, MOR-DOR ag-1, HTR5A inv ag, OPRM1-OPRD1 inv)
CCCN(CCC)C(=O)COc1cc(=O)n(CC)c2ccccc12	none
CCCCN(C)C(=O)c1cc2cc3ccc(OC)cc3nc2s1	HTR5A ag 21 | MOR-DOR ag-2 inactive | HTR5A ag conf inactive
Cc1ccsc1/C=N/NC(=O)C1CC(=O)N(c2ccc(F)cc2)C1 (stereo not given)	none
CC(C)c1nn2c(=O)cc(CSc3ccccc3NC(=O)c3ccccc3F)nc2s1	none
CN(CCO)C(=O)c1nc[nH]c1C(=O)N1CCN(c2ccccc2)CC1	none (no result: MsrA act, HTR5A ag, MOR-DOR ag-1, HTR5A inv ag, OPRM1-OPRD1 inv)
O=C(N/N=C/c1cn(Cc2cccc(F)c2)c2ccccc12)c1cc(O)cc(O)c1	HTR5A ag 17 | MOR-DOR ag-2 284 | HTR5A ag conf inactive
S=c1nc2ccccc2c2nc(-c3ccccc3Cl)[nH]n12	none
CCN(CC)Cc1c(O)ccc2occ(C(=O)c3ccccc3)c12	none
COc1ccc(OC)c(NC(=S)N(CCc2c(C)[nH]c3ccc(C)cc23)Cc2cccs2)c1	HTR5A ag 24 | MOR-DOR ag-2 inactive | HTR5A ag conf inactive
Cc1cccc(OCCCN2CCC(C(O)(c3ccccc3)c3ccccc3)CC2)c1	none (no result: MsrA act, HTR5A ag, MOR-DOR ag-1, HTR5A inv ag, OPRM1-OPRD1 inv)
O=c1[nH]c(C2CCN(S(=O)(=O)c3ccc(C(F)(F)F)cc3)CC2)nc2c1nnn2Cc1ccc(F)cc1	HTR5A ag 18 | MOR-DOR ag-2 inactive | HTR5A ag conf inactive
O=C(Nc1ccc(-n2cc(Cl)cn2)cc1)c1ccncc1	HTR5A ag 14 | MOR-DOR ag-2 18 | HTR5A ag conf inactive
O=C(NCCCO)C(=O)NCC1OCCCN1S(=O)(=O)c1cccs1 (stereo not given)	HTR5A ag 17 | MOR-DOR ag-2 inactive | HTR5A ag conf inactive
Cc1ccc(N2C(=O)c3cccc4c([N+](=O)[O-])ccc(c34)C2=O)c2cccnc12	none
Cc1ccc(S(=O)(=O)N2CCOC2CNC(=O)C(=O)NCCc2c[nH]c3ccccc23)cc1 (stereo not given)	HTR5A ag 54 | MOR-DOR ag-2 inactive | HTR5A ag conf inactive
CC(C)Nc1c([N+](=O)[O-])c(=O)oc2ccccc12	none
C[C@H](O)[C@@H]1C(=O)N2CCc3c([nH]c4c(-c5ccccc5)cccc34)[C@@H]2C[C@@H]1N(C)C(=O)NC1CCCCC1	none (no result: MsrA act, HTR5A ag, MOR-DOR ag-1, HTR5A inv ag, OPRM1-OPRD1 inv)
c1ccc(CN2CCCC3CC2c2ccccc23)cc1 (stereo not given)	none (no result: MsrA act, HTR5A ag, MOR-DOR ag-1, HTR5A inv ag, OPRM1-OPRD1 inv)
CCCCc1cc(=O)oc2cc(OCC(=O)NC3CCN(Cc4ccccc4)CC3)ccc12	HTR5A ag 15 | MOR-DOR ag-2 inactive | HTR5A ag conf inactive
Cc1cc(C)c2c(c1)SC1=NC(c3ccccc3)(C(F)(F)F)NC(=O)N12 (stereo not given)	HTR5A ag 16 | MOR-DOR ag-2 inactive | HTR5A ag conf inactive
C=CCN=C1NC(c2cccc(F)c2)C(C(=O)OC)=C(C)N1Cc1cccc(C(F)(F)F)c1 (stereo not given)	none (no result: MsrA act, HTR5A ag, MOR-DOR ag-1, HTR5A inv ag, OPRM1-OPRD1 inv)
O=C(NNC(=S)Nc1ccccc1)c1cccc(Br)c1	HTR5A ag 18 | MOR-DOR ag-2 inactive | HTR5A ag conf inactive
COc1ccccc1-n1c([S-])c(C(=O)Nc2ccccc2C(F)(F)F)[n+]2ccc(C(=O)NCCO)cc12	none
C=CCN=C(NC#N)SCC(=O)NC(C)(C)C	HTR5A ag 17 | MOR-DOR ag-2 20 | HTR5A ag conf inactive
Cc1cc(F)ccc1S(=O)(=O)N1CCCOC1CNC(=O)C(=O)NCCc1c[nH]c2ccccc12 (stereo not given)	HTR5A ag 16 | MOR-DOR ag-2 43 | HTR5A ag conf inactive
O=C(NCCc1c[nH]c2ccccc12)C(=O)NCC1OCCN1S(=O)(=O)c1cc(F)ccc1F (stereo not given)	HTR5A ag 34 | MOR-DOR ag-2 inactive | HTR5A ag conf 45
O=C(NCCc1c[nH]c2ccccc12)C(=O)NCC1OCCCN1S(=O)(=O)c1cccs1 (stereo not given)	HTR5A ag 31 | MOR-DOR ag-2 inactive | HTR5A ag conf inactive
Cc1cc(Cl)ccc1Oc1ncc(CN2CCN(c3ccccc3)CC2)s1	none
CCCCCCCCCCCCCCCC[n+]1cccc2ccccc21	HTR5A ag 20 | MOR-DOR ag-2 494 | HTR5A ag conf inactive
CCCCCC(C)NC(=S)NC(=O)c1cc(S(=O)(=O)N2CCOCC2)ccc1C (stereo not given)	HTR5A ag 15 | MOR-DOR ag-2 inactive | HTR5A ag conf inactive
CC1(C)CC(n2c(NCCO)nc3c(c2=O)C2(CCCC2)Cc2ccccc2-3)CCO1 (stereo not given)	HTR5A ag 23 | MOR-DOR ag-2 inactive | HTR5A ag conf inactive
O=C(Nc1cccnc1)c1ccc(CSc2ccc(Cl)cc2)o1	none (no result: MsrA act, HTR5A ag, MOR-DOR ag-1, HTR5A inv ag, OPRM1-OPRD1 inv)
COC(=O)[C@@]12C[C@@H](CC(=O)N3CCN(C(=O)C4CC4)CC3)C(=O)N(Cc3ccc4c(c3)OCO4)C1=CCC(C)(C)C2	none (no result: MsrA act, HTR5A ag, MOR-DOR ag-1, HTR5A inv ag, OPRM1-OPRD1 inv)

Source: PubChem BioAssay (The Scripps Research Institute Molecular Screening Center)
